Calls of active or inactive are those of the source.
How the values were obtained:
[1] = small molecules captured by biotinylated probe aFSTL3 – biochemical, small-molecule microarray, fluorescence 635/667, stem cell growth factor project, primary screen (AID 1064); conditions: higher = more signal;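 also: measures binding of the biotinylated anti-FSTL3 antibody to printed compounds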
[2] = binders from COS7 lysate, DM2A8 probe, primary screen, torsin A project, cell lysate, small-molecule microarray, fluorescence 635/667 (AID 1065); conditions: higher = more signal, COS7 lysate expressing mutant human TOR1A
[3] = small molecules captured by biotinylated probe aFGF2 – biochemical, small-molecule microarray, fluorescence 635/667, stem cell growth factor project, primary screen (AID 1067); conditions: higher = more signal;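 also: measures binding of biotinylated aFGF2 protein to printed compounds on slides; z-score merges feature fluorescence and signal-to-noise across triplicate slides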
[4] = small molecules captured by biotinylated probe aFGF10 – biochemical, small-molecule microarray, fluorescence 635/667, stem cell growth factor project, primary screen (AID 1071); conditions: higher = more signal;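 also: score merges 667 nm spot intensity and signal to noise from triplicate slides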
[5] = target: Neurogenic locus notch homolog protein 2 (Homo sapiens) (UniProt Q04721); test: small molecules binding Notch2 protein – biochemical, small-molecule microarray, 635 nm fluorescence, stem cell growth factors, primary screen (AID 1073); conditions: higher = more signal
[6] = target: Pro-neuregulin-1, membrane-bound isoform (Homo sapiens) (UniProt Q02297); test: small molecules binding neuregulin-1 protein – biochemical, small-molecule microarray, fluorescence 635/667, psychiatric disease protein project, primary screen (AID 1075); conditions: NRG1 binding, 635 nm fluorescence, higher = more signal;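 also: score combines 667 nm spot fluorescence with signal to noise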
Pro-neuregulin-1, membrane-bound isoform (Homo sapiens), sequence (Q02297 whole entry, looked up, the tested form may be a part, canonical isoform): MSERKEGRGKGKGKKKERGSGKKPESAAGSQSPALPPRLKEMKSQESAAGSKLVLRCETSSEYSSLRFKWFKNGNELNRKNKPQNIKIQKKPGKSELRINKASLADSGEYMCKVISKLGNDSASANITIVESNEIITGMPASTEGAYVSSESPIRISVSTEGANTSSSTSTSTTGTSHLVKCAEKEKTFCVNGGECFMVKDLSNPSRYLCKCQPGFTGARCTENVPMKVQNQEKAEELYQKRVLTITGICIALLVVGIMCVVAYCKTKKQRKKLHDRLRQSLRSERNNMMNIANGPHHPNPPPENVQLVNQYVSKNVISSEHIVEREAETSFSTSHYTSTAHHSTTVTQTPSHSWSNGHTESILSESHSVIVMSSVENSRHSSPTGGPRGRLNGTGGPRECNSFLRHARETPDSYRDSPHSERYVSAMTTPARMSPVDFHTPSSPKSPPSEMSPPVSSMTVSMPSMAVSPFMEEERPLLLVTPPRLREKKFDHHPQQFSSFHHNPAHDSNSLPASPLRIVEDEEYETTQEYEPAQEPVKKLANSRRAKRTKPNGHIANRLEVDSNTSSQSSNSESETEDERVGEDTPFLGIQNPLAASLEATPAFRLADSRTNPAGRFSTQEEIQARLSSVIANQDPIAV

[7] = system: Neuregulin-1 EGF-like domain; test: small molecules binding NRG1 EGF domain – biochemical, small-molecule microarray, 635 nm fluorescence, primary screen (AID 1081); conditions: higher = more signal;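 also: binding of the protein to compounds printed on small-molecule microarray slides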
[8] = FRG1 expression reporter modulators in myotubes – cell-based, C2C12 myotubes, firefly/Renilla luciferase, luminescence, FRG1 inhibition for FSHD, primary screen (AID 1084); conditions: FRG1 promoter luciferase, higher = more signal, called active from +8 up or from −8 down
[9] = small molecules captured by biotinylated probe aFST – biochemical, small-molecule microarray, fluorescence 635/667, stem cell growth factor project, primary screen (AID 1086); conditions: higher = more signal;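 also: score merges 667 nm fluorescence with signal-to-noise of each printed compound spot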
[10] = binders of probe aHhip on microarray, primary screen, stem cell growth factor project, biochemical, small-molecule microarray, fluorescence 635/667 (AID 1087); conditions: higher = more signal;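 also: score merges spot fluorescence at 667nm with spot signal to noise ratio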
[11] = system: PRMT1 (protein arginine N-methyltransferase 1); test: small molecules binding arginine methyltransferase PRMT1 – biochemical, small-molecule microarray, 635 nm fluorescence, primary screen (AID 1088); conditions: higher = more signal;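 also: binding of Prmt1 protein to compounds spotted on small-molecule microarray slides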
[12] = growth effects on S. cerevisiae YJM789 – YJM789 clinical isolate, OD600, 24 h, basal, primary screen (AID 1089); conditions: higher = more signal, called active from +8 up or from −8 down;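 also: growth of clinical yeast isolate S. cerevisiae YJM 789 seeded 1000 cells per well; test concentration not given here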
[13] = S. pombe growth modifiers, basal conditions – strain 972, OD600, 24 h, no modulator, primary screen (AID 1090);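 also: basal condition with compound alone and no growth modifier present; test concentration not given here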; conditions: S. pombe 972 growth, higher = more signal, called active from +8 up or from −8 down
[14] = budding yeast growth modifiers under rapamycin – strain BY4716, OD600, 96 h, primary screen (AID 1091); also: test concentration not given here; conditions: S. cerevisiae BY4716 + rapamycin, higher = more signal, called active from +8 up or from −8 down
[15] = target: Torsin-1A-interacting protein 2 (Homo sapiens) (UniProt Q8NFQ8); test: small molecules binding lysate-expressed LULL1 – cell lysate, human LULL1 lysate, 635/667 nm fluorescence, primary screen (AID 1092); conditions: small-molecule microarray, hLULL1 lysate binding, 635 nm fluorescence; higher = more signal;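 also: probe is lysate of COS7 cells overexpressing human LULL1; score merges per-feature 667 nm fluorescence with signal-to-noise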
Torsin-1A-interacting protein 2 (Homo sapiens), sequence (Q8NFQ8 whole entry, looked up): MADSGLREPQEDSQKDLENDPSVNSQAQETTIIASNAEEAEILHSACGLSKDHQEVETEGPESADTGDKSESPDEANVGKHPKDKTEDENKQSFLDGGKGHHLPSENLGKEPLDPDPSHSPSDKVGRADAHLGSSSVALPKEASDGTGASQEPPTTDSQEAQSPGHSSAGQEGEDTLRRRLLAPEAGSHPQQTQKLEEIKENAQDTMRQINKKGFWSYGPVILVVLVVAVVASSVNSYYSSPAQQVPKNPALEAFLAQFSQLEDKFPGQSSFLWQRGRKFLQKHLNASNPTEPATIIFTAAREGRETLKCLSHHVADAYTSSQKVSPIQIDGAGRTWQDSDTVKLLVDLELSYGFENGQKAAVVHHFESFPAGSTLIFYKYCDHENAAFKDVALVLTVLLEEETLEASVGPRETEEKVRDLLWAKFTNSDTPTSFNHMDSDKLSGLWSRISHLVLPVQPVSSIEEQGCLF

[16] = optical density change of DRC41 E. coli – strain DRC41, OD650, 24 h, E. coli filamentation project, primary screen (AID 1093);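 also: MC1000 strain lacking acrAB efflux and sulA so SOS filamentation is blocked; test concentration not given here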; conditions: E. coli DRC41 growth, higher = more signal, called active from +8 up or from −8 down
[17] = probe aLefty2 binding to arrayed compounds – biochemical, biotinylated probe, 635/667 nm fluorescence, primary screen (AID 1094); conditions: small-molecule microarray, higher = more signal;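 also: score merges spot fluorescence near 667 nm with spot signal-to-noise ratio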
[18] = system: Noggin (protein binding on small-molecule microarray); test: small molecules binding Noggin protein – biochemical, 635/667 nm fluorescence, primary screen (AID 1095); conditions: 635 nm fluorescence, higher = more signal;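 also: score merges 667 nm feature fluorescence with signal to noise over triplicate slides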
[19] = target: Neurogenic locus notch homolog protein 3 (Homo sapiens) (UniProt Q9UM47); test: small molecules binding NOTCH3 protein – biochemical, 635/667 nm fluorescence, primary screen (AID 1096); conditions: small-molecule microarray, 635 nm fluorescence, higher = more signal
Neurogenic locus notch homolog protein 3 (Homo sapiens), sequence (Q9UM47 whole entry, looked up): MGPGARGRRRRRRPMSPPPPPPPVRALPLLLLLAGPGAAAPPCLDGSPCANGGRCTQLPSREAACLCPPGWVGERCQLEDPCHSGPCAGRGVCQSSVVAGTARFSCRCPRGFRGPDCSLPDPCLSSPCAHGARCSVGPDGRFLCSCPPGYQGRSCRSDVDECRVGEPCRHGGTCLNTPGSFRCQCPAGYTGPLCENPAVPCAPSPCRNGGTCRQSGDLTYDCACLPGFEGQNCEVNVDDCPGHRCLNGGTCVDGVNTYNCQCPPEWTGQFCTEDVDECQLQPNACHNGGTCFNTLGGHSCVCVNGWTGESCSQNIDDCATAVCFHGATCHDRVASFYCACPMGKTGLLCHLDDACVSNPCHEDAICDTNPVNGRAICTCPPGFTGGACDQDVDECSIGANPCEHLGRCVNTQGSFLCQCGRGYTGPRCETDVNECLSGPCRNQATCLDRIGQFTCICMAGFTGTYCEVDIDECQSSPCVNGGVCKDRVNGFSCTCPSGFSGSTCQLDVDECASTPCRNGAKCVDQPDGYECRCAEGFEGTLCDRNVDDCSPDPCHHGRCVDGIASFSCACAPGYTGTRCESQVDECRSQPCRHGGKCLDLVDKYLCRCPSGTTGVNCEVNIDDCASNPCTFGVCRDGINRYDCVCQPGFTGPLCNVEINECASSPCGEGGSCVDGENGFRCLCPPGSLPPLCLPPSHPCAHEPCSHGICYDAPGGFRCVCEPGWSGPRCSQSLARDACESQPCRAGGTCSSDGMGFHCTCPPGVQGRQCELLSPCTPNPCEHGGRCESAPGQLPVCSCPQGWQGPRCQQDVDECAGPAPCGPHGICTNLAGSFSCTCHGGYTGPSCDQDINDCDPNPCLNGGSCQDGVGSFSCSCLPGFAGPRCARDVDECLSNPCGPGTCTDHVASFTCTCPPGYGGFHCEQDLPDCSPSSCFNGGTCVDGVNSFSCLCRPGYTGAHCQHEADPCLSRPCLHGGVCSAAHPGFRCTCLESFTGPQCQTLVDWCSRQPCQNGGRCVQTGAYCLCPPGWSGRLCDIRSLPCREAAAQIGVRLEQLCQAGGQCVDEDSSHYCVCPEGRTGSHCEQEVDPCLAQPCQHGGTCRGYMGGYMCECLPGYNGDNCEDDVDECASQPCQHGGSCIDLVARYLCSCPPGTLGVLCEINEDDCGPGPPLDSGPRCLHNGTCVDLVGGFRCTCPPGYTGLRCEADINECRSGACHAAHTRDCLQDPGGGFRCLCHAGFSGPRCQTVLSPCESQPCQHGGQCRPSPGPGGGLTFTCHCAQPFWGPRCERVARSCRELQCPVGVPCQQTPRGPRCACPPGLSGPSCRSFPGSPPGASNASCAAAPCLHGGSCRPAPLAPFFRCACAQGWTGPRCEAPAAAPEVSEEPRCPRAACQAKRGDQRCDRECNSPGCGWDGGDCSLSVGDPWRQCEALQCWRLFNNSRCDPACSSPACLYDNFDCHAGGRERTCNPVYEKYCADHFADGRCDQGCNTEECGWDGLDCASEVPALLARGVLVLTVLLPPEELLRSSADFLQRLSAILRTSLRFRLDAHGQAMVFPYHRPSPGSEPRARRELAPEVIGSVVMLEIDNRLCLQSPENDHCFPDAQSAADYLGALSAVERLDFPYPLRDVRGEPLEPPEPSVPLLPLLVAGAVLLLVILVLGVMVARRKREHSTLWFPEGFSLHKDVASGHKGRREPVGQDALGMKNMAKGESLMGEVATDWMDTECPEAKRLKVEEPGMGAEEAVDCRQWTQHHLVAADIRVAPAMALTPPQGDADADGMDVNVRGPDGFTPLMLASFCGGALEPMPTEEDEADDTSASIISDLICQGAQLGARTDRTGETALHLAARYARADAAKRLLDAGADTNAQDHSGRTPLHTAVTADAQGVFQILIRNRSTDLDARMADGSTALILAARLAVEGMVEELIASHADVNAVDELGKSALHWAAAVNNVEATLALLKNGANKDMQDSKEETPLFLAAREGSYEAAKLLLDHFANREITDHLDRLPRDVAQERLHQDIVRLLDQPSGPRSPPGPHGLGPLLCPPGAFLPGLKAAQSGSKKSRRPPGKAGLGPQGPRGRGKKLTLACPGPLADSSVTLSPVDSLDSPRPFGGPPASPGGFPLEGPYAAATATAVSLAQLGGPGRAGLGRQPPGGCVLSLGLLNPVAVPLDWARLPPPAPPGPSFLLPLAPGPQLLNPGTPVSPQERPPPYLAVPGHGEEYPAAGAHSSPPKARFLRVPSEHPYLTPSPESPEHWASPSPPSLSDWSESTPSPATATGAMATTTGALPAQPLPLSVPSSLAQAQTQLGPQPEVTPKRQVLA

[20] = probe aEGFR binding to arrayed compounds – biochemical, biotinylated probe, 635/667 nm fluorescence, primary screen (AID 1097); conditions: small-molecule microarray, higher = more signal;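 also: probe is a biotinylated anti-EGFR antibody binding compounds printed on slides; score combines fluorescence near 667 nm and signal to noise of each spot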

Row | Structure (SMILES) | composite z-score [1] | composite z-score [2] | composite z-score [3] | composite z-score [4] | composite z-score [5] | composite z-score [6] | composite z-score [7] | z-score [8] | composite z-score [9] | composite z-score [10] | composite z-score [11] | z-score [12] | z-score [13] | z-score [14] | composite z-score [15] | z-score [16] | composite z-score [17] | composite z-score [18] | composite z-score [19] | composite z-score [20]
1 | NC(=O)N1C(=O)C2C(C1=O)C1C=C(c3ccc(CO)cc3)C2C(C2CC2)N1Cc1sc2ccccc2c1Cl (stereo not given) | -0.418 | 2.2 | 0.0433 | 1.17 | 1.19 | 1.6 | 1.28 | -1.27 (inactive) | 0.32 | 0.0623 | 1.54 | 2.22 (inactive) | -2.31 (inactive) | 0.266 (inactive) | 2.68 | 1.34 (inactive) | 0.0139 | 0.695 | 1.06 | -0.0271
2 | COC(=O)C[C@H]1O[C@]2(C(=O)N(C)c3ccccc32)[C@@H](C)[C@@H]1[Si](C)(C)c1ccc(C)cc1 | -0.361 | 0.285 | 0.033 | 0.453 | 0.778 | 0.274 | 0.815 | -2.37 (inactive) | 0.512 | 0.28 | 1.12 | -0.421 (inactive) | -11.3 (active) | -0.673 (inactive) | 0.797 | 2.17 (inactive) | -0.137 | 1.27 | 0.989 | -0.0674
3 | O=c1cccc(-c2ccc(C(F)(F)F)cc2)o1 | -0.0035 | -0.814 | -0.045 | -0.173 | -0.33 | -0.289 | -0.44 | 3.27 (inactive) | -0.126 | -0.0994 | -1.99 | -2.99 (inactive) | -8.39 (active) | 0.427 (inactive) | -0.0985 | -0.491 (inactive) | -0.16 | -0.161 | -0.894 | -0.22
4 | CN(C)CCCNC(=O)[C@@]1(C)c2ccccc2C(=O)N(Cc2cc(C(F)(F)F)cc(C(F)(F)F)c2)[C@H]1c1ccc(CO)cc1 | -0.303 | -0.401 | -0.141 | -0.404 | -0.463 | -0.012 | 0.538 | 0.123 (inactive) | -0.353 | 0.192 | 0.0376 | 0.113 (inactive) | -1.83 (inactive) | -0.945 (inactive) | 0.324 | -0.72 (inactive) | -0.192 | -1.19 | -0.35 | -0.186
5 | C=C(/C=C/CNS(=O)(=O)c1ccc(C)cc1)[C@H](O)[C@H]1CCCN1S(=O)(=O)c1ccccc1[N+](=O)[O-] | -0.402 | 0.578 | -0.0817 | 0.395 | 0.324 | 0.211 | 0.0706 | -4.12 (inactive) | 0.279 | 0.0373 | 0.13 | 1.27 (inactive) | 0.24 (inactive) | 1.72 (inactive) | -0.271 | 0.913 (inactive) | -0.0948 | 1.3 | 0.291 | 0.0408
6 | C=CCNC(=O)[C@@H]1[C@H]2C(=O)O[C@H](c3ccccc3)[C@H](c3ccccc3)N2[C@H](c2ccc(OCCO)cc2)[C@@]12C(=O)N(C(=O)OCCOC)c1ccc(C#CC3=CCCCC3)cc12 | 0.0698 | 0.937 | 0.0524 | 0.59 | 1.35 | 1.33 | 1.17 | 0.223 (inactive) | 0.622 | 0.21 | 1.55 | 1.27 (inactive) | 1.14 (inactive) | 3.61 (inactive) | 2.83 | -0.741 (inactive) | -0.0373 | 0.978 | 1.14 | 0.0209
7 | NCCCCCCNC(=O)[C@H]1C[C@H]2C(=O)N[C@@H](Cc3ccccc3)C(=O)N2[C@H]1c1ccc(O)cc1 | 0.465 | 0.399 | -0.0334 | 0.0116 | 0.421 | 1.34 | 1.18 | 1.1 (inactive) | 0.377 | -0.196 | 1.11 | -1.8 (inactive) | -0.599 (inactive) | -1.24 (inactive) | 2.45 | 0.933 (inactive) | -0.0824 | 1.07 | 0.272 | -0.0685
8 | O=C1C2C=CC(C(O)c3cc(C(F)(F)F)cc(C(F)(F)F)c3)N(Nc3ccc([N+](=O)[O-])cc3)C2C(=O)N1c1ccccc1 (stereo not given) | -0.25 | 0.466 | 0.0678 | 0.94 | 1.67 | 1.86 | 1.17 | 0.0404 (inactive) | 0.598 | -0.166 | 1.54 | 0.527 (inactive) | 1.15 (inactive) | 33.4 (active) | 3.47 | -1.57 (inactive) | -0.0229 | 0.411 | 1.02 | 0.0149
9 | COC(=O)[C@@]1(Cc2ccc(OC)cc2)[C@H]2c3cc(C(=O)N4CCCC4)n(CCc4cc5ccccc5[nH]4)c3C[C@H]2CN1C(=O)c1ccccc1 | 0.649 | 0.115 | 0.194 | 0.614 | 1.36 | 1.9 | 1.1 | 0.562 (inactive) | 1.71 | 0.363 | 0.907 | 0.596 (inactive) | 2.61 (inactive) | 1.72 (inactive) | 3.43 | -0.12 (inactive) | 0.507 | 0.364 | 1.05 | 0.0464
10 | CCCC[C@@H]1C[C@H]1[C@@H](NC(=O)c1ccccc1)c1ccc(Cl)cc1 | 1.22 | -0.657 | -0.196 | -2.08 | -2 | -0.596 | 1.36 | 1.62 (inactive) | -0.833 | -0.134 | -1.36 | 0.222 (inactive) | -1.96 (inactive) | -2.01 (inactive) | 0.0826 | -1.49 (inactive) | -0.204 | -2.06 | -1.77 | -0.421
